Screening results: PubChem, National Center for Advancing Translational Sciences (NCATS)
Only some compounds are listed: those with a hit (about 2.6% of all), similar ones and a draw of the others.
TCR act – activators of T cell receptors | Potency, µM (top dose mostly 9.22 µM), without a hit: top-dose activation of IL-2 secretion, hits mostly activators | AID 504894 | primary human leukocytes, anti-CD3, IL-2 HTRF, 48 h | 330,000 tested, under 10 active; note: % of control where 0% means no effect
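Activity was scored as IL-2 release from primary human leukocytes given only a TCR signal (a-CD3 beads) plus compound for 48 hr. Detection used a two-antibody HTRF format read at 665nm.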
Nrf2 block – blocks Nrf2 signaling | AID 504444 | Potency, µM (series often up to 46 µM), for inactives: at the highest dose activity change, negative = inhibition, most hits filed as inhibitors | A549 ARE-Fluc reporter, luciferase luminescence, 18-24 h | hit rate 2.1% among 360,000; note: potency is the fitted concentration of half-maximal effect; % is set by controls: 0 for no effect and ±100 for the full control effect; nearly all actives have a fitted effect of over 60% in size
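A549 ARE_Fluc cells (5000/well, 5% FBS OPTI-MEM) pre-incubated 2 h, then treated with compounds 18-24 h at 37C/5% CO2 in concentration-response. CellTiter-Fluor viability read first; BugLite luciferase luminescence after 15 min at room temperature gives Nrf2 activity.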
AT treatment – potential ataxia-telangiectasia treatments restoring KAP-1 phosphorylation; Potency, µM (doses to about 57.5 µM), inactives show top-dose activation, usual class: activators; F2112 A-T fibroblasts, KAP-1 phosphorylation AlphaLISA; neocarzinostatin DNA damage 30 min before lysis; AID 485349; hit rate 0.19% among 320,000; note: potency is the fitted concentration of half-maximal effect; % of control where 0% means no effect; nearly all actives have a fitted effect of over 45% in size
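ATM-like activity read as KAP-1 phosphorylation via AlphaLISA donor/acceptor antibody pairs after lysis and 6 hr at 25C. Cells were ATM-null patient fibroblasts (F2112, hTERT), dosed 60 min, then exposed to the DSB inducer NCS for 30 min.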
CCT chaperon mod – changes cytosolic chaperonin activity; purified chaperonin ATPase assay, HTRF ADP detection, 30 min; activity change, % (no concentration beside the values), hits read low; AID 651819; hit rate 0.3% among 360,000; in the data active = activity change below about -30%; note: % is set by controls: 0 for no effect and ±100 for the full control effect
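Enzyme 40 or 20 nM (batch-dependent) in Tris pH 7.4/KCl/MgCl2/DTT; cpd 76 uM single point; ATP 10 uM; 30 min 37 °C; Transcreener ADP HTRF detection, 30 min RT; ratio 665/615.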
A549 tox – kills or reduces viability of A549 cells in Nrf2 counter-screen | A549 ARE-Fluc cells, CellTiter-Fluor viability, 18-24 h | Potency, µM (series often up to 46 µM), for the others: at the top dose activity change, negative = cytotoxicity, actives largely listed as inhibitors | hit rate 0.16% among 390,000 | AID 504648; note: potency is the fitted concentration of half-maximal effect; % is set by controls: 0 for no effect and ±100 for the full control effect
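A549 ARE-Fluc cells in 5% FBS OPTI-MEM, 5000 cells/well, rested 2 h then exposed to compounds in concentration-response for 18-24 h at 37 °C. Viability by CellTiter-Fluor fluorescence (Ex 405/Em 525) after 30 min; luciferase luminescence (BugLite, 15 min, RT) read afterwards.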
Nrf2 ARE act – activators of Nrf2 (ARE) signaling. AREc32 ARE-luciferase reporter (MCF7-derived line), luminescence, 24 h. Potency, µM (doses to about 46.1 µM), inactives show at the highest dose activation, most hits filed as activators. hit rate 0.31% among 410,000. AID 624171; note: potency is the fitted concentration of half-maximal effect; % of control where 0% means no effect; nearly all actives have a fitted effect of over 65% in size
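Nrf2 activation is followed as ARE-luciferase induction in the AREc32 line after one day of compound treatment; luminescence is read with Steady-Glo.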
An asterisk follows results filed as active; ? = inconclusive; . = no result shown; [ ] = remark or other dose. Unless noted, calls come from the whole dose curve; as a rule, active = well fitted curve in the direction sought with a large enough effect; inconclusive = small, poorly fitted or top-dose-only effect, or another doubt; inactive = no such curve, though single readings can be large; an effect the other way counts as inactive or inconclusive.

SMILES	TCR act	Nrf2 block	AT treatment	CCT chaperon mod	A549 tox	Nrf2 ARE act
Cc1cnc(C(=O)Nc2nnc(C3CC3)s2)cn1	4%	?	-4%	-2	-12%	-1%
O=S(=O)(Nc1nc2ccccc2nc1NCc1ccco1)c1ccccc1	0%	-22%	0%	0	4%	8%
CN1CCN(CCC(=O)N/N=C/c2ccccn2)CC1	4%	2%	-7%	2	1%	-1%
Cc1ccc(C(=O)Nc2nc(-c3ccccn3)cs2)o1	1%	-26%	3%	4	1%	2%
CCOCCCNC(=O)/C(C#N)=C/c1ccc([N+](=O)[O-])o1	6%	26µM*	-5%	2	?	?
O=C(Nc1ccccc1)c1cc(S(=O)(=O)NCc2ccncc2)ccc1Cl	8%	18µM*	16%	-1	-4%	0%
CN(c1ccccc1)S(=O)(=O)c1cccc(NC(=O)c2ccc3ncsc3c2)c1	6%	16µM*	-4%	1	-21%	-1%
Cc1cccc(OCC(=O)N/N=C/C=C/c2ccco2)c1	4%[46.1 µM]	12%	7%	1	-1%	22µM*
CCc1cccc(NS(=O)(=O)c2ccc3c(c2)NC(=O)C(C)S3)c1 (stereo not given)	-11%	16µM*	-18%	0	-1%	0%
Cc1ccc(C(=O)C2=C(O)C(=O)N(c3ncccn3)C2c2ccccc2F)o1 (stereo not given)	2%	0%	-4%	-66*	-8%	3%
Cc1ccc(Nc2c(-c3ccc(C)o3)nc3cccc(C)n23)cc1	.	-3%	.	.	1%	1%
CC1Cc2cc(/C(O)=C3/C(=O)C(=O)N(Cc4cccnc4)C3c3cccc(O)c3)ccc2O1 (stereo not given)	-7%	6%	-6%	-79*	5%	0%
CCOc1ccc(C(=O)Nc2ccc(N3CCN(C(C)=O)CC3)cc2)cc1[N+](=O)[O-]	-17%	?	4%	-1	6%	3%
COc1ccc(C)cc1S(=O)(=O)N1CCCC(C(=O)N2CCN(c3ccccc3)CC2)C1 (stereo not given)	2%	26µM*	0%	-1	1%	-1%
CCOC(=O)C1CCCN(C(=O)c2ccc(C)c(NC(=O)C3=C(C)OCCS3)c2)C1 (stereo not given)	1%	5%	-14%	-66*	1%	3%
Cc1ccc(S(=O)(=O)CC2CSc3nc(N)cc(=O)n32)cc1 (stereo not given)	-4%	-11%	7%	1	-13%	-1%
CCOC(=O)c1cnc(SC)nc1Sc1ccccc1Cl	3%	.	.	1	-3%	-1%
Cn1c(=O)c2c(nc(Cl)n2CCOc2ccccc2)n(C)c1=O	0%	26µM*	14%	-1	4%	0%
Cc1cccc(N2CCN(C(=O)CS(=O)(=O)Cc3nc(-c4ccccc4C)oc3C)CC2C)c1 (stereo not given)	.	23µM*	.	.	-10%	0%
Cc1ccc(CNC(=O)c2oc3ccc(S(=O)(=O)N4CCCC(C)C4)cc3c2C)cc1 (stereo not given)	.	-9%[9.27 µM]	.	.	2%	1%
Cc1cc(C)cc(C(=O)NCC(=O)N2CCN(c3cccc(Cl)c3)CC2)c1	-7%	21µM*	-1%	0	-20%	0%
O=S1(=O)N=C(Oc2ccccc2F)c2ccccc21	.	?	.	.	1%	.
N#C/C(=C\c1ccc(N2CCOCC2)o1)C(=O)Nc1ccc(O)cc1	10%	?	-7%	1	-18%	2%
Fc1cccc(C2NN=C(c3ccccc3)S2)c1 (stereo not given)	-3%[46.1 µM]	?	10%	-7	10%	3.5µM*
COc1ccccc1-c1noc(CCCC(=O)NC2CCCCC2)n1	2%	?	-4%	2	4%	-1%
SMILES	TCR act	Nrf2 block	AT treatment	CCT chaperon mod	A549 tox	Nrf2 ARE act
CC(=O)N1c2ccc(S(=O)(=O)N3CCC(C(=O)Nc4ccc(F)cc4)CC3)cc2CC1C (stereo not given)	-16%	?	-1%	-1	-11%	0%
O=C(Cc1nnc(CNC(=O)c2ccccc2)o1)Nc1cc(C(F)(F)F)ccc1Cl	.	9%	.	.	-1%	.
Cc1c(CCC(=O)O)c(=O)oc2cc3occ(C(C)(C)C)c3cc12	-2%	18µM*	4%	-1	-1%	4%
O=C(Cn1cc2c(n1)CCCC2)NCCCN1CCN(c2ccccc2F)CC1	0%	17%	9%	-46*	-2%	0%
CCN(CC)CCNC(=O)c1ccc2c(c1NCCO)C(=O)c1ccccc1C2=O	10%	3.3µM*	-8%	2	?	-3%
Cc1ccc(CNC(=O)c2ccc3nc4[nH]c5ccccc5c4nc3c2)cc1	1%[46.1 µM]	.	6%	.	.	.
COc1ccc(N2CCN(C(CNC(=O)COc3ccccc3)c3ccco3)CC2)cc1 (stereo not given)	0%	-21%	-10%	-1	-18%	0%
CC(C)(C)c1ccc(C(=O)Nc2ccc(CC(=O)O)cc2)o1	1%	3.7µM*	3%	2	1%	-2%
O=C(NN=Cc1c(O)ccc2ccccc12)c1ccncc1	5%	26µM*	.	1	?	0%
O=C(N/N=C/c1cccc(O)c1)c1ccc2c(c1)OCCO2	4%	0.41µM*	7%	-1	1%	0%
COc1cc(C(=O)Nc2nnc(S(=O)(=O)N3CCCCCC3)s2)cc(OC)c1OC	-1%	2%	-1%	-32*	10%	5%
Cc1cccc(-c2nnc(-c3ccccc3)o2)c1	2%	.	2%	-2	16%	11µM*
CNc1sc(C(=O)c2ccc(F)cc2)c(N)c1-c1nc2ccccc2s1	1%	11%	.	1	-18%	11µM*
Cc1cccc(NC(=O)/C(C#N)=C/c2ccco2)c1	.	13%	.	.	3%	?
O=C(Cn1cc(C(F)(F)F)ccc1=O)N/N=C/c1ccc(Cl)c(Cl)c1	3%[46.1 µM]	7%	-2%	1	4%	3%
O=C1/C(=C\c2ccc(Br)o2)Cc2ccccc21	?	?	-2%	0	1%	11µM*
CN(C(=O)c1ccc(COc2ccccc2Br)o1)c1ccccc1	7%	7%	-2%	1	?	0%
CC1=C(C(=O)Nc2ccc(F)cc2)C(c2ccc(N(C)C)cc2)NC(=O)N1 (stereo not given)	.	15%	.	.	-4%	0%
COc1cc(/C=C2/CCc3ccccc3C2=O)cc(OC)c1OC	-2%[46.1 µM]	15µM*	5%	-3	-17%	?
O=C(Nc1nnc(Cc2ccccc2)s1)C1CCN(C(=O)c2cccs2)CC1	.	?	.	.	0%	.
